TDP1 cell noCPT: qHTS for Inhibitors of human tyrosyl-DNA phosphodiesterase 1 (TDP1): qHTS in cells in absence of CPT; DT40 Tdp1-/- hTDP1 cells, no CPT, ATP luminescence, 48 h; Potency, µM (top dose mostly 46.2 µM), without a hit: at the highest dose activity change, negative = growth inhibition, actives largely listed as inhibitors; actives 15% (n = 420,000); note: potency is the fitted concentration of half-maximal effect; nearly all actives have a fitted effect of over 55% in size
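DT40 Tdp1-/-;hTDP1 cells, no CPT (DMSO vehicle only), 400 cells/well; compounds pin-transferred; ≥48 hr, 37 °C; CellTiter-Glo 30 min RT dark, luminescence read.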
IL1B secr inh: inhibitors of inflammasome signaling (IL-1 beta secretion); THP-1 LPS/ATP IL-1B secretion, AlphaLISA, 16 h; active compounds read low; activity change, % at 57.5 µM; actives 4.7% (n = 360,000); in the data active = activity change below about -50%; inconclusive = mostly about -30% to -49%
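THP-1 cells pretreated 1 hr with compounds (up to 57.5 uM final), then stimulated with LPS (250 ng/mL final) plus ATP (1.25 mM final); secreted IL-1B measured by AlphaLISA after 16 hr, decreased signal indicating inhibition.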
DT40 TDP1 CPT: growth inhibition of DT40 Tdp1-/-;hTDP1 cells with camptothecin (screen for TDP1 inhibitors); actives 12% (n = 420,000); chicken DT40 Tdp1-/-;hTDP1 cells + 20 nM CPT, ATP luminescence, 48 h; Potency, µM (titrated, usually from 46.2 µM), inactives show at the top dose activity change, negative = growth inhibition, usual class: inhibitors; AID 686979; note: potency is the fitted concentration of half-maximal effect; nearly all actives have a fitted effect of over 55% in size
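Chicken DT40 Tdp1-/- cells complemented with human TDP1, 400 cells/well, exposed to compounds plus 20 nM camptothecin for at least 48 h at 37 C; viability read as ATP content by CellTiter-Glo luminescence.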
HT1080 IDH1KD tx: kills HT-1080 cells with IDH1 knockdown | Potency, µM (top dose mostly 46.1 µM), for inactives: at the top dose activity, negative = toxicity, most hits filed as cytotoxic | actives 2% (n = 360,000) | HT-1080 IDH1 knockdown viability, ATP luminescence, 48 h;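 note: potency is the fitted concentration of half-maximal effect; 0% = DMSO wells and -100% = cell-free medium wells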
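In this qHTS, HT-1080 cells depleted of IDH1 are exposed for 48 h at 37 °C to compound titrations. Toxicity is scored from CellTiter-Glo luminescence, with DMSO as full viability and medium alone as none.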
ELG1 DNA repair: blocks ELG1-dependent DNA repair in HEK293T cells. actives 2.3% (n = 330,000). Potency, µM (highest dose often 46.1 µM), for the others: top-dose activity change, negative = inhibition, most hits filed as inhibitors. HEK293T ELG1-luciferase reporter, luminescence, 16 h; DNA damage induced by 5-fluorouridine; note: potency is the fitted concentration of half-maximal effect; nearly all actives have a fitted effect of over 55% in size
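Luminescence from the luciferase reporter, measured 30 min after ONE-Glo reagent at room temperature, was the read-out. Beforehand, 2,000 cells per well were exposed for 16 hr at 37 °C to 5-fluorouridine together with compound or vehicle.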
HT1080-NT tox: kills 2HG-producing HT-1080-NT fibrosarcoma cells. HT-1080-NT fibrosarcoma viability, CellTiter-Glo ATP luminescence, 48 h. Potency, µM (titrated, usually from 46.1 µM), for the others: at the top dose activity, negative = less viability, most hits filed as cytotoxic. actives 1.6% (n = 360,000). AID 686970;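 note: NT is the 2HG producing partner of a matched IDH1 knockdown line; potency is the fitted concentration of half-maximal effect; 0% = DMSO-treated cells and -100% = media-only wells without cells; nearly all actives have a fitted effect of over 55% in size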
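A 48-hour cytotoxicity screen used HT-1080-NT cells plated 2 hours before compound delivery. ATP-based CellTiter-Glo luminescence measured viability, normalized to DMSO and no-cell controls.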
The depositor's hits bear a star; ? = inconclusive; / = no result shown; [ ] = dose if it differs, or a comment. In the library only some 19% were active in any assay of this set; here they are far more common. Unless noted, calls come from the whole dose curve; as a rule, active = well fitted curve in the direction sought with a large enough effect; inconclusive = small, poorly fitted or top-dose-only effect, or another doubt; inactive = no such curve, though single readings can be large; an effect the other way counts as inactive or inconclusive. Unless noted, % is set by controls: 0 for no effect and ±100 for the full control effect.

SMILES	TDP1 cell noCPT	IL1B secr inh	DT40 TDP1 CPT	HT1080 IDH1KD tx	ELG1 DNA repair	HT1080-NT tox
CCN1CCN(Cc2c(O)ccc3oc(C)c(C(=O)Nc4cccc(Cl)c4C)c23)CC1	20.6µM*	/	8.2µM*	/	/	/
O=C(NC(=S)Nc1ccc2c(c1)OCCO2)c1ccccc1F	7.4%	?	-24.0%	10.3%	?	7.2%
COCC(=O)N(Cc1ccc(OC)cc1)Cc1nc2ccccc2c(=O)[nH]1	-2.6%	5.8	-1.5%	10.8%	-0.2%	1.3%
Cc1ccc(S(=O)(=O)N2CCc3cc(C(=O)N(C)Cc4ccccc4)ccc32)cc1	13µM*	/	14.6µM*	/	/	/
COC(=O)[C@@]1(Sc2ccc(C)cc2)CC(=O)N[C@@H]1c1ccc(C(F)(F)F)cc1	20.6µM*	?	14.6µM*	-17.8%	/	-16.6%
COc1ccc(CN(C)C(=O)C2CSC3(C)CCC(=O)N23)cc1OC (centres undefined)	-9.2%	-5.8	-4.7%	16.0%	13.2%	-5.0%
Cc1ccc(S(=O)(=O)N2CCN(c3ncccn3)CC2)cc1C	?	11.7	5.8µM*	-1.3%	/	-20.8%
Cc1ccc(-c2n[nH]c(=O)c3ccccc23)cc1S(=O)(=O)NC(C)(C)C	-17.2%	11.7	?	-16.1%	?	-4.3%
CCN(CC)Cc1nc2c(c(=O)[nH]1)C1(CCCCC1)Cc1ccccc1-2	18.4µM*	-16.3	20.6µM*	-4.9%	-0.8%	1.1%
COc1ccccc1C(=O)OCc1cc(=O)n2nc(C3CCCCC3)sc2n1	?	/	-9.6%	/	/	/
CCc1nonc1NC(=O)c1oc2cc(C)c(C)cc2c1C	?	10.1	-25.8%	-29.4%	?	?
O=C(c1ccco1)N1CCN(Cc2nc(-c3cccs3)no2)CC1	-1.0%	0.0	1.4%	17.8%	?	2.3%
Clc1ccccc1Nc1ncnc2c1nc1n2CCCCC1	?	/	8.2µM*	/	/	/
Oc1ccc(O)c(Cc2nc3ccccc3[nH]2)c1	8.2µM*	-22.2	?	-6.1%	8.4%	-17.7%
COC(=O)c1c(OCCN2CCCCC2)cc(=O)n2c1CCN(Cc1cccc3nccnc13)CC2	-21.0%	/	-19.4%	/	/	/
CN1C(=O)C(C)(C)c2cc(S(=O)(=O)NCc3ccc(C(=O)NCc4ccco4)cc3)ccc21	?	-19.6	-29.9%	-7.3%	10.7%	-1.3%
COC(=O)C(Cc1ccc(OC(=O)c2ccccc2C)cc1)N1Cc2ccccc2C1=O (centres undefined)	18.4µM*	0.2	?	-6.3%	-0.9%	-4.6%
CCn1cc(C(=O)OCC(=O)Nc2cccc(C(C)=O)c2)c(=O)c2ccc(C)nc21	-35.5%	/	-11.2%	/	/	/
O=C1c2ccccc2S(=O)(=O)c2cc(C(=O)N3CCN(c4ccccc4)CC3)ccc21	/	?	?	-8.0%	/	-2.3%
Cc1ccc(-c2csc(NCCn3c(C(F)(F)F)nc4ccccc43)n2)cc1	?	49.6	?	-25.3%	-25.8%	?
Cc1ccc(S(=O)(=O)N(C)Cc2ccc(C(=O)N/N=C/c3ccc(OC(F)F)cc3)cc2)cc1	20.6µM*	9.8	14.6µM*	-8.8%	-5.6%	-2.8%
Cn1cnnc1SCC(=O)Nc1ccc2nc(SCc3cccc4ccccc34)sc2c1	?	-16.5	23.1µM*	-22.7%	-19.1%	-18.7%
Cc1cccc(Nc2nn3c(=O)c4cc5c(cc4nc3s2)OCO5)c1	1.8%	/	0.5%	/	/	/
CCn1cc(CNC(=O)c2cc(-c3ccc(C)cc3)nc3ccc(Br)cc23)c(C)n1	13µM*	/	6.51µM*	/	/	/
CCOc1ccc(C(=O)C(C)OC(=O)Cn2[nH]c(=O)c3ccccc3c2=O)cc1 (centres undefined)	-27.0%	-0.2	-26.0%	0.1%	16.1%	-2.9%
SMILES	TDP1 cell noCPT	IL1B secr inh	DT40 TDP1 CPT	HT1080 IDH1KD tx	ELG1 DNA repair	HT1080-NT tox
CCOC(=O)c1cccc(NS(=O)(=O)c2cc3c(cc2C)NC(=O)CO3)c1	18.4µM*	/	18.4µM*	/	/	/
COc1cc(=O)n(C)c2ccccc12	-1.6%	-0.6	4.6%	13.9%	/	-3.0%
CCC(=O)Nc1ccc(S(=O)(=O)NCc2cccn2Cc2cccc(C)c2)cc1	23.1µM*	/	20.6µM*	/	/	/
CCc1cccc(C)c1NC(=O)c1ccc2c(c1)CCN2S(C)(=O)=O	-28.6%	-9.0	-26.9%	-17.1%	-19.2%	-8.2%
C/C(=N\Nc1nc(-c2ccc(C)cc2)nc2ccccc12)c1ccc([N+](=O)[O-])cc1	/	/	/	/	4.7%	/
CC(=O)Oc1ccc(N(C(C)=O)S(=O)(=O)c2ccc(Cl)cc2)c2ccccc12	?	57.1	29.1µM*	?	18.3µM*	?
COc1cccc(/C=N/NC(=O)c2cccc3ccccc23)c1OC	?	22.1	?	-10.9%	/	-6.9%
COc1ccc(CCNC(=O)c2cnn3c2NC(=C2CC2)C=C3C(F)F)cc1OC	12.6µM*	/	11.2µM*	/	/	/
CN(C(=O)Cn1cc(S(=O)(=O)Cc2ccccc2Cl)c2ccccc21)c1ccccc1	20.6µM*	/	20.6µM*	/	/	/
CCOC(=O)c1ccccc1NC(=O)N(C(C)C)C1CCN(C(C)=O)CC1	14.6µM*	/	14.6µM*	/	/	/
CCCCN1C(=O)C(CC(=O)NCCN2CCOCC2)CC(C(=O)N(CC)CC)=C1C (centres undefined)	-13.9%	5.1	6.3%	13.7%	/	6.7%
CCc1ccc(-c2cc(C)no2)cc1S(=O)(=O)NCCCN1CCN(c2ccccc2)CC1	?	-18.9	?	?	-28.4%	18.4µM*
Cc1ccc2nc(-c3cccc(S(=O)(=O)N(C)C)c3)cn2c1	?	-13.9	?	4.8%	?	9.6%
COc1cc(/C=N/NC(=O)c2sc(N)c(C#N)c2C)cc(Br)c1O	?	-77.0*	-28.8%	9.2%	-2.1%	19.3%
CC(=O)c1ccc(-n2nnnc2SCC(=O)Nc2cccc(NC(=O)c3ccco3)c2)cc1	?	16.5	?	?	?	-23.4%
O=C(Nc1cccc(Nc2ccccc2)c1)c1cnn2c1NC(=C1CC1)C=C2C(F)F	14.1µM*	/	4.47µM*	/	/	/
Cc1ccc(N(C)C(=O)c2cc(S(=O)(=O)N3CCc4ccccc43)cn2C)cc1	?	-8.1	?	-1.2%	-1.1%	-5.5%
COc1ccc(CC(=O)OCC(=O)NC2CCCCCC2)cc1OC	1.0%	-4.7	3.8%	13.9%	3.3%	13.7%
Cc1ccc(NC(=O)CN(C)Cc2nc3ccccc3c(=O)[nH]2)c(Br)c1	20.6µM*	?	-45.8%	-2.0%[9.24 µM]	?	-6.2%
CCN(C(=O)COc1ccc2ccc(=O)oc2c1)C1CCCCC1	-20.9%	15.8	-10.1%	14.5%	0.0%	10.7%
